According to the supplement of paper PMC3334620:
Whole data set: some 33,000 sequences, median “E-score (-0.5 to 0.5)” near -8e-05, cut for the highest 2% near 0.23. The sample as a whole holds a higher share of the highest values than the screen did.

These sequences were tested against T1, Nrg2 (UniProt P38082) (assay: PBM E-score (8-mer binding enrichment) (E-score (-0.5 to 0.5)); higher = stronger / more preferred TF binding). Settings: protein concentration: 100 nM; construct: GST-full length.
T1 sequence: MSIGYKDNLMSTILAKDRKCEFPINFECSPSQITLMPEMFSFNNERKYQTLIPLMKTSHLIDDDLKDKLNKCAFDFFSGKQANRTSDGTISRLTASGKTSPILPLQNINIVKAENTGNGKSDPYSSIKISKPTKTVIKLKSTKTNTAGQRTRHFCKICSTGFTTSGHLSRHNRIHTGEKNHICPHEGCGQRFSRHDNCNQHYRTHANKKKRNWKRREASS
Method: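 Universal 'all 10-mer' protein binding microarrays (Agilent AMADID 015681) probed with GST-tagged S. cerevisiae TFs (full-length or DBD) made by in vitro transcription/translation (PURExpress), about 100-200 nM. Bound TF was detected with fluorescent anti-GST. Each ungapped 8-mer (which stands for itself and its reverse complement) is scored by the PBM enrichment score (E-score), a modified Wilcoxon-Mann-Whitney statistic from -0.5 to +0.5, computed with the Universal PBM Analysis Suite. Scale: above 0.35 generally sequence-specific binding.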

Row | Sequence | PBM E-score
1 | TCACTAAA | 0.099
2 | TCTCTCAA | 0.14
3 | ATTTCCAC | 0.255
4 | CGCCGTGC | 0.0708
5 | ACTATATA | 0.23
6 | TGAACGCA | 0.0815
7 | GATATACA | 0.0803
8 | ATTGCGAG | 0.0375
9 | CATAAATA | 0.046
10 | AACCCCTA | 0.25
11 | ACCGCCAC | -0.117
12 | CGGGTGAA | 0.16
13 | AGGGACTA | 0.242
14 | AGTTAAGA | 0.0745
15 | ATATGGAT | 0.247
16 | AGGCTGAA | -0.0879
17 | ATATCGCG | 0.331
18 | AGCGCACA | 0.137
19 | AGGACCCA | -0.179
20 | CACCCGGG | -0.0923
21 | ACCCTGAA | 0.319
22 | AACTTATC | 0.121

Row | Sequence | PBM E-score
23 | ACCCCTAA | 0.172
24 | CACAGGGA | 0.139
25 | CCTGTATA | 0.0265
26 | AATATAGG | 0.229
27 | CGAAAAGA | 0.199
28 | ACTACAGA | 0.131
29 | GACTGTTA | -0.0515
30 | ATCCCTCA | -0.0503
31 | AGGGGTCC | 0.316
32 | AACCTGTG | 0.0227
33 | GACTTCGA | -0.106
34 | CTCTGACC | -0.127
35 | GTATAGCA | 0.078
36 | CCCAACTA | 0.174
37 | CAGTATCA | -0.0774
38 | GGGGTTCA | 0.166
39 | CCCACCCA | 0.0597
40 | CCTGATAG | -0.153
41 | CGTAATAG | -0.00104
42 | AAACCGCG | 0.266
43 | GACCCTGA | 0.389
44 | ATTGATAA | 0.0942

Row | Sequence | PBM E-score
45 | ACCCGCGT | -0.119
46 | AGGGTGCG | 0.0103
47 | ATAAATAG | 0.0238
48 | ACTCATTC | 0.117
49 | AATTCTCC | 0.118
50 | AATATTAT | 0.219
51 | AACAATAG | -0.124
52 | CCAACCTA | -0.118
53 | TGTTTGAA | -0.00474
54 | ATAAATCA | 0.0708
55 | GGGGTCTA | 0.203
56 | GACAGACC | 0.0299
57 | GGTTCACA | 0.103
58 | GCGCAGAA | 0.248
59 | TGAGGACA | 0.0644
60 | ATATTTCC | 0.206
61 | AAGCAGTC | -0.135
62 | GATACCTA | 0.256
63 | ACAGGGTC | 0.402
64 | AAGTTTCA | 0.149
65 | AAAGATAA | 0.112
66 | TATTAATA | 0.152

Row | Sequence | PBM E-score
67 | CAGGCCTG | 0.115
68 | ACCCTTAA | 0.152
69 | CGGTCTAA | -0.118
70 | CGCGAAGA | 0.12
71 | GGGATCAA | -0.0876
72 | ACAGGGCA | 0.195
73 | ACTACAGC | -0.271
74 | AATTAATT | -0.112
75 | GTAGGCGA | 0.0848
76 | CTACAGAA | 0.0765
77 | GACTACGC | -0.187
78 | TAACCGAA | -0.0477
79 | CGCCCCAG | 0.0362
80 | AATCATAT | 0.0761
81 | GCCTAAGA | -0.0546
82 | CCCTCGAG | 0.143
83 | GATATCGA | 0.0243
84 | AGGGACTC | -0.0325
85 | GAGACAGA | 0.14
86 | AATGGAAT | 0.241
